Test results: PubChem BioAssay (EPA / NIEHS)
Values joined by “and” are separate entries in the source; they are usually repeats but may differ in a detail not shown here. Equal values may be shown once. Where a structure was tested more than once in an assay, its records may differ in their call. Active and inactive are the calls of the source. The calls were made as follows: active = hit-call score of the fitted dose curve at least 0.9, where 1 is the maximum; inactive = score below 0.9.

Tests used:
[1] = target: Nuclear respiratory factor 1 (Homo sapiens) (UniProt Q16656); assay: ATG_NRF1_CIS: Attagene CIS-FACTORIAL HepG2 Assay for human Nuclear Respiratory Factor 1 (NRF1) Orphan Gene (AID 2282987); conditions: HepG2 NRF1 cis-element reporter, Attagene multiplex; actives raise or lower the signal
Method in brief: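 Endogenous factor activity was captured via cis-element-driven reporter transcripts in HepG2 cells. Following 24 h chemical treatment, transcripts were quantified by RT-PCR and capillary electrophoresis.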

[2] = ATG_NFI_CIS: Attagene CIS-FACTORIAL HepG2 Assay for human Nuclear Factor I (NFI) (AID 2282989); conditions: HepG2 cis-regulatory reporter, NFI response element transcription; actives raise or lower the signal
Method in brief: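 HepG2 cells transiently transfected with cis-element-driven multiplexed reporter transcription units, dosed for 24 h. Reporter mRNA quantified by RT-PCR, fluorescent labelling, HpaI digestion and capillary electrophoresis; bidirectional fit versus DMSO baseline.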

[3] = target: Myc proto-oncogene protein (Homo sapiens) (UniProt P01106); assay: ATG_Myc_CIS: Attagene CIS-FACTORIAL HepG2 Assay for human Myelocytomatosis (Myc) Proto-Oncogene Transcription Factor (AID 2282990); conditions: HepG2, Attagene cis-reporter transcription factor activity; actives raise or lower the signal
Method in brief: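 Multiplexed cis-reporter transcription in HepG2 cells after 24 h chemical treatment. Reporter mRNA measured by RT-PCR and capillary electrophoresis fluorescence; activity fitted bidirectionally against DMSO control.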

[4] = ATG_NF_kB_CIS: Attagene CIS-FACTORIAL HepG2 Assay for human Nuclear Factor Kappa B (NF-kB) (AID 2282991); conditions: HepG2 Attagene cis-factorial NF-kB reporter mRNA; actives raise or lower the signal
Method in brief: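 After 24 h compound incubation, transfected HepG2 cells yield total RNA; reporter cDNA is PCR-amplified, end-labelled with 6-FAM, HpaI-digested and analysed on a genetic analyser. Endogenous factor activity, DMSO-referenced bidirectional fit.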

[5] = ATG_NRF2_ARE_CIS: Attagene CIS-FACTORIAL HepG2 Assay for human Nuclear Factor Erythroid 2 Related Factor 2 (NFR2) response to Antioxidant Response Elements (ARE) (AID 2282992); conditions: HepG2 Attagene ARE/NRF2 reporter, transcription factor activity; actives raise or lower the signal
Method in brief: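 Readout: reporter mRNA quantified by RT-PCR plus FAM-labelled primer extension, HpaI digestion and capillary electrophoresis, 24 h after dosing transfected HepG2 cells. Gain or loss of signal is fitted bidirectionally against DMSO baseline.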

[6] = ATG_Oct_MLP_CIS: Attagene CIS-FACTORIAL HepG2 Assay for human Octamer-Binding Transcription Factor (Oct) (AID 2282993); conditions: HepG2 Attagene cis-factorial Oct reporter, mRNA; actives raise or lower the signal
Method in brief: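 HepG2 cells transiently transfected with cis-promoter-driven multiplexed reporter transcription units, dosed for 24 h. Reporter mRNA quantified by RT-PCR, fluorescent labelling, HpaI digestion and capillary electrophoresis; bidirectional fits versus DMSO baseline.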

[7] = target: Cellular tumor antigen p53 (Homo sapiens) (UniProt P04637); assay: ATG_p53_CIS: Attagene CIS-FACTORIAL HepG2 Assay for human p53 Transcription Factor (AID 2282994); conditions: HepG2 p53 cis-element reporter, Attagene mRNA; actives raise or lower the signal
Method in brief: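 Read-out: reporter mRNA by RT-PCR plus capillary electrophoresis with fluorescence detection. Human HepG2 liver cells carried transfected multi-reporter cis-element constructs, dosed 24 h. Gain or loss of signal fitted bidirectionally against DMSO control.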

[8] = BSK_3C_TissueFactor: BioMAP Diversity Plus: 3C Assay for Tissue Factor Biomarker Activity (AID 2282997); conditions: BioMAP 3C HUVEC, tissue factor biomarker readout; actives raise or lower the signal
Method in brief: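 HUVEC, 3C system, 24 h post-dose; Tissue Factor by ELISA; bidirectional fit vs DMSO baseline.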

[9] = BSK_3C_uPAR: BioMAP Diversity Plus: 3C Assay for Urokinase-type plasminogen activator receptor (uPAR) Biomarker Activity (AID 2282998); conditions: BioMAP 3C HUVEC, uPAR biomarker ELISA; actives raise or lower the signal
Method in brief: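 Human umbilical vein endothelial primary cells were exposed to test chemical for 24 h. Cell-surface uPAR was then quantified by ELISA, and responses were fitted bidirectionally against DMSO as negative control and baseline.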

[10] = BSK_3C_VCAM1: BioMAP Diversity Plus: 3C Assay for Vascular cell adhesion molecule 1 (VCAM1) Biomarker Activity (AID 2282999); conditions: BioMAP 3C HUVEC, VCAM1 ELISA, cytokine-stimulated; actives raise or lower the signal
Method in brief: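 Vascular primary endothelium (human umbilical vein) was exposed to chemicals and assayed 24 h later. VCAM-1 levels came from ELISA, with DMSO serving as baseline for bidirectional fitting.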

Measured: AC50

Sequence of Myc proto-oncogene protein (Homo sapiens) (P01106 whole entry, looked up): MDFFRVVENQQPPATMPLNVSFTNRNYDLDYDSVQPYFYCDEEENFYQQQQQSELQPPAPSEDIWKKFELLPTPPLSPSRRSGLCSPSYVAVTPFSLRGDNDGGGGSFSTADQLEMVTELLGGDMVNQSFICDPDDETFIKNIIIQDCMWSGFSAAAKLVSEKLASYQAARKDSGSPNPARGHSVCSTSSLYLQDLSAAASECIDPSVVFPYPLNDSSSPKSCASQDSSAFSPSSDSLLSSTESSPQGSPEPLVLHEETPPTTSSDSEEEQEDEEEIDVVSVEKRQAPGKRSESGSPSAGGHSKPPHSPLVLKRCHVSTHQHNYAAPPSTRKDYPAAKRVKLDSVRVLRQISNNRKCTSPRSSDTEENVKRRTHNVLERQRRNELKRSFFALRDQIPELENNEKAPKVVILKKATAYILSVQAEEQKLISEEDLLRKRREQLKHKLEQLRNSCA
Sequence of Cellular tumor antigen p53 (Homo sapiens) (P04637 whole entry, looked up): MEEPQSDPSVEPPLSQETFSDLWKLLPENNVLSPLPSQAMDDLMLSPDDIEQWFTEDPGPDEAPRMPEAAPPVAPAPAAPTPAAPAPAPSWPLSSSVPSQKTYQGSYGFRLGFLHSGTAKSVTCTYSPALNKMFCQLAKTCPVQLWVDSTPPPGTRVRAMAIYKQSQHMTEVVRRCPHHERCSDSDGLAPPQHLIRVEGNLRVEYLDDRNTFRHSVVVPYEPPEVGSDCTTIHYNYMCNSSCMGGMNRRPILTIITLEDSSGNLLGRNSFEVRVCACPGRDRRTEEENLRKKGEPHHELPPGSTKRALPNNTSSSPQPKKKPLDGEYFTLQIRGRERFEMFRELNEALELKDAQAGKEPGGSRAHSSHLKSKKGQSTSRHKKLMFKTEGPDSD
Sequence of Nuclear respiratory factor 1 (Homo sapiens) (Q16656 whole entry, looked up): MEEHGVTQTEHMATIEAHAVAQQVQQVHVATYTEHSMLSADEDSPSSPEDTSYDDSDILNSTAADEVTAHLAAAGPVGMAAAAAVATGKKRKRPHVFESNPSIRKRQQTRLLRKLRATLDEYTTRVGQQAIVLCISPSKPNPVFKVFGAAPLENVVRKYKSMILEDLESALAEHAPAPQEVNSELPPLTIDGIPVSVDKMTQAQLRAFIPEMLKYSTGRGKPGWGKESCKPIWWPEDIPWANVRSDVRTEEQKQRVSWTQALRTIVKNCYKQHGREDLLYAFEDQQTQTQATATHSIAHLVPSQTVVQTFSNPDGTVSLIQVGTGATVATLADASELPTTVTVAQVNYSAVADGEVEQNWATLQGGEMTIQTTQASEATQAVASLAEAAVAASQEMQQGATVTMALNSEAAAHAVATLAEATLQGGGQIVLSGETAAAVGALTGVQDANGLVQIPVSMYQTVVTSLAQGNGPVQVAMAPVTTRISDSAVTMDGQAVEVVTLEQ

CCCCCCCCCCCCCCCCC
inactive: [1] | [2] | [3] | [4] | [5] | [6] | [7]

O=c1[nH]cccc1O
inactive: [1] | [2] | [3] | [4] | [5] | [6] | [7]

Cc1cccc(C)n1
inactive: [1] | [2] | [3] | [4] | [5] | [6] | [7]

CC(O)C#CC(C)O (stereo not given)
inactive: [6]
active: [1] 143 µM | [2] 127 µM | [3] 53.3 µM | [4] 84 µM | [5] 24.9 µM | [7] 167 µM

O=C1OC(=O)c2ccc3c4c(ccc1c24)C(=O)OC3=O
inactive: [1] | [2] | [3] | [4] | [5] | [6] | [7]

CC1=CCC2C(=O)OC(=O)C2C1 (stereo not given)
inactive: [1] | [2] | [3] | [4] | [5] | [6] | [7]

CCCCCCCCCCCC(=O)Cl
inactive: [1] | [2] | [3] | [6] | [7]
active: [4] 123 µM | [5] 74.5 µM

COCCC(=O)OC
inactive: [1] | [2] | [3] | [4] | [5] | [6] | [7]

OCCCc1cccnc1
inactive: [1] | [2] | [3] | [4] | [5] | [6] | [7]

OC(O)C(F)(F)C(F)(F)F
active: [4] 127 µM | [5] 93.6 µM | [7] 121 µM
inactive: [1] | [2] | [3] | [6] | [8] | [9] | [10]

Cc1ccc(O)c(-n2nc3ccccc3n2)c1
inactive: [1] | [2] | [3] | [4] | [6] | [7] | [8] | [9] | [10]
active: [5] 4.95 µM

O=C(O)C(F)(F)C(F)(F)C(F)(F)OC(F)(C(F)(F)F)C(F)(F)F
inactive: [1] | [2] | [3] | [4] | [6] | [7] | [8] | [9] | [10]
active: [5] 113 µM

Cc1cnccn1
inactive: [1] | [2] | [3] | [4] | [5] | [6] | [7] | [8] | [9] | [10]

O=C(O)CCC(F)(F)C(F)(F)C(F)(F)F
inactive: [1] | [2] | [3] | [4] | [5] | [6] | [7] | [8] | [9] | [10]

C=CC(=O)OCC(F)(F)C(F)(F)C(F)(F)COC(=O)C=C
inactive: [1] | [2] | [3]
active: [4] 15.9 µM | [5] 12.7 µM | [6] 10.9 µM | [7] 78.8 µM | [8] 23.3 µM and 14.6 µM | [9] 30 µM and 48.5 µM | [10] 15.6 µM and 20.5 µM

O=C(O)C(F)(F)C(F)(F)C(F)(F)C(F)(F)C(F)(F)C(F)(F)C(F)F
active: [5] 100 µM
inactive: [1] | [2] | [3] | [4] | [6] | [7] | [8] | [9] | [10]

OCC(F)(F)C(F)(F)C(F)(F)C(F)(F)C(F)(F)C(F)(F)C(F)(F)C(F)(F)CO
inactive: [1] | [2] | [3] | [4] | [5] | [6] | [7] | [8] | [9] | [10]
active: [9] 7.66 µM

FC(F)(F)C(F)(F)C(F)(F)C(F)(F)C(F)(F)C(F)(F)CC[Si](Cl)(Cl)Cl
inactive: [1] | [2] | [3] | [4] | [5] | [6] | [7] | [8] | [9] | [10]

O=C(O)C(F)(F)OC(F)(F)C(F)(F)OC(F)(F)C(F)(F)OC(F)(F)F
inactive: [1] | [2] | [3] | [4] | [6] | [7] | [8] | [9] | [10]
active: [5] 37.8 µM

O=S(=O)(OCC(F)(F)F)C(F)(F)C(F)(F)C(F)(F)C(F)(F)F
inactive: [1] | [2] | [3] | [6] | [8] | [9] | [10]
active: [4] 62.7 µM | [5] 45.6 µM | [7] 89.1 µM | [9] 38.5 µM

O=C(O)CCC(F)(F)C(F)(F)C(F)(F)C(F)(F)C(F)(F)C(F)(F)C(F)(F)F
inactive: [1] | [2] | [3] | [4] | [6] | [8] | [9] | [10]
active: [5] 94.9 µM | [7] 204 µM

C=CC(=O)OCCC(F)(F)C(F)(F)C(F)(F)C(F)(F)F
active: [5] 98.8 µM | [8] 22.2 µM and 26.3 µM | [10] 16.6 µM and 15.6 µM
inactive: [1] | [2] | [3] | [4] | [6] | [7] | [9]

O=C(Cl)C(F)(F)C(F)(F)C(F)(F)C(F)(F)C(F)(F)C(F)(F)F
inactive: [1] | [2] | [3] | [4] | [6] | [7] | [8] | [9] | [10]
active: [5] 154 µM

NC(=O)C(F)(F)C(F)(F)C(F)(F)C(F)(F)C(F)(F)C(F)(F)C(F)(F)F
inactive: [1] | [2] | [3] | [4] | [5] | [6] | [7] | [8] | [9] | [10]
